Bioassay records deposited in PubChem BioAssay by Pan Lab, Icahn School of Medicine at Mount Sinai.
RBX1-CUL1 inh: inhibitors of human ROC1-CUL1 ubiquitin ligase activity; in vitro K48 di-Ub FRET, acceptor:donor ratio, 45 min; inhibition, % at 10 µM; 0.6% of 140,000 active; in the data active = inhibition above about 25%
Target sequence (P62877 whole entry, looked up): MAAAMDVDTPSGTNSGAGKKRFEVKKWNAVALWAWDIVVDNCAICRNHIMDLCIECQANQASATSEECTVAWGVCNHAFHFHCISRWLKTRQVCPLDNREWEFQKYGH
Target sequence (Q13616 whole entry, looked up): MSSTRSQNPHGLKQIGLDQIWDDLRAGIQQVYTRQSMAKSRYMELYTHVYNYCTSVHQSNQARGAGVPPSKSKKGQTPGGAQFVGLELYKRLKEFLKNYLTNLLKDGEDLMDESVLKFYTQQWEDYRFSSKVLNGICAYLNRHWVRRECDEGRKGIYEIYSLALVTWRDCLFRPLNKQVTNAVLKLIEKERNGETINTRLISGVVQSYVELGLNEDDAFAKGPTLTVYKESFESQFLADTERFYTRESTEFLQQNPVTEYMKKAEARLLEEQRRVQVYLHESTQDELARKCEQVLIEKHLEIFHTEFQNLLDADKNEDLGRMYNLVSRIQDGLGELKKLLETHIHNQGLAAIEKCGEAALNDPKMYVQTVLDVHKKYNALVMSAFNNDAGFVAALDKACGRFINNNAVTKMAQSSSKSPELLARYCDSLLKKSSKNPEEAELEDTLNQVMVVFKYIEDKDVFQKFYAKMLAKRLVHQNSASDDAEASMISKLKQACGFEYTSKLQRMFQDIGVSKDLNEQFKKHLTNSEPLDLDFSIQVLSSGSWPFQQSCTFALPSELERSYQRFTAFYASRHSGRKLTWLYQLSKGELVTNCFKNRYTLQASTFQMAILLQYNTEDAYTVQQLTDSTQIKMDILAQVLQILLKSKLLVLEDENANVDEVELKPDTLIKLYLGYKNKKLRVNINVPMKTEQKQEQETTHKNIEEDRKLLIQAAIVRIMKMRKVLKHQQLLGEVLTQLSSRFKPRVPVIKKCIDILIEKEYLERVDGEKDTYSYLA
Starred values were filed as active, the others as inactive. This is one part of a sample in which hits are shown more often than they occur.

`O=C(O)CN=C1NC(=O)/C(=C/c2c(Cl)cccc2Cl)N1` gave RBX1-CUL1 inh 9.
For Clc1ccccc1CNCc1ccc(Br)cc1 the results were RBX1-CUL1 inh 0.
`c1ccc(-n2ncc3c2-c2[nH]c4ccccc4c2CC3)cc1` gave RBX1-CUL1 inh 6.
Screening CCCCOc1ccc(-c2nnc(-c3ccccc3F)n2-c2ccccc2)cc1 returned RBX1-CUL1 inh 3.
Screening COc1cc(/C=N/NC(=O)CSc2nnc(-c3ccc(C)cc3)n2C)ccc1O returned RBX1-CUL1 inh 27*.
Screening CCOC(=O)C1=C(c2ccccc2)N=c2s/c(=C\c3ccc(N(CC)CC)cc3O)c(=O)n2C1c1ccc(SC)cc1 (stereo not given) returned RBX1-CUL1 inh 47*.
For COc1ccc(Br)c(/C=C2\SC(=S)NC2=O)c1 the results were RBX1-CUL1 inh -1.
C=CCSc1nnc2c(n1)OC(c1ccc(C)s1)N(C(=O)CC)c1ccccc1-2 (stereo not given) was read as RBX1-CUL1 inh 3.
For Cc1ccc(Nc2nc(Cl)nc(N3CCOCC3)n2)cc1Cl the results were RBX1-CUL1 inh -6.
`Cc1cccc(NC(=O)CN2C(=O)S/C(=C/c3ccc(-c4cc(C(=O)O)ccc4Cl)o3)C2=O)c1` gave RBX1-CUL1 inh 21.
`CCN(CC)C(=O)c1cc(S(=O)(=O)N2CCOCC2)ccc1C` gave RBX1-CUL1 inh -3.
Screening CC(C)(C)C(=O)N1CCN(c2ccnc3cc(Cl)ccc23)CC1 returned RBX1-CUL1 inh 7.
CC(CO)Nc1ccc(-c2nc(Cc3ccc(F)cc3)no2)cn1 (stereo not given) was read as RBX1-CUL1 inh 1.
For Cc1ccc(-c2cn3c(n2)sc2cc(C(=O)NCCCN4CCCCC4)ccc23)cc1 the results were RBX1-CUL1 inh -65.
`COC(=O)c1cccc(-c2ccc(/C=C3/C(=O)NN(c4ccc(C)c(C)c4)C3=O)o2)c1` gave RBX1-CUL1 inh 4.
O=C1NC(=S)N(c2cccc(Br)c2)C(=O)/C1=C/c1ccccc1O was read as RBX1-CUL1 inh -8.
NC1=NC(=S)N=C2c3ccccc3CC3(CCCC3)C12 (stereo not given) was read as RBX1-CUL1 inh -2.
O=C1CC(N(Cc2ccc3c(c2)OCO3)C(=O)c2ccc(Cl)cc2)C(=O)N1c1ccc(Br)cc1 (stereo not given) was read as RBX1-CUL1 inh -8.
C=CCc1cc(/C=c2/sc3n(c2=O)C(c2ccc(OC)cc2OC)C(C(=O)OCC)=C(C)N=3)cc(OC)c1O (stereo not given) was read as RBX1-CUL1 inh -6.
For Cn1c(NCCN)nc2c1c(=O)n(Cc1ccccc1)c(=O)n2C the results were RBX1-CUL1 inh -2.
CCOc1cc(-c2ccc3c(c2)OCO3)cc(=Nc2cccc(OC)c2)c2c(C)oc(C)c12 was read as RBX1-CUL1 inh 0.
Screening Cn1cccc1/C=C1\C(=O)NC(=S)N(c2ccccc2F)C1=O returned RBX1-CUL1 inh 95*.
`O=C1C(Cl)=C(N2CCN(S(=O)(=O)c3ccc(F)cc3)CC2)C(=O)c2ccccc21` gave RBX1-CUL1 inh 64*.
O=S(Cc1ccccc1F)c1nc(Cl)ns1 (stereo not given) was read as RBX1-CUL1 inh 1.
COc1cc(/C=C2/SC(=Nc3ccccc3C)NC2=O)c(Br)c(Br)c1O was read as RBX1-CUL1 inh 5.
`O=C1N(Cc2cccc(F)c2F)CCCC1(O)CNC1CCC1` (stereo not given) gave RBX1-CUL1 inh -7.
`O=C1c2c(Cl)c(Cl)c(Cl)c(Cl)c2C(=O)C1C(c1ccccc1)c1ccccc1` gave RBX1-CUL1 inh 62*.
For COc1ccc(-c2ccnc3c(OC)ccc(N)c23)cc1OC the results were RBX1-CUL1 inh -9.
`COC(=O)c1cc([N+](=O)[O-])c(NCC(=O)O)c([N+](=O)[O-])c1` gave RBX1-CUL1 inh 4.
For COc1cc(/C=C2/SC(=S)N(c3cccc(C(F)(F)F)c3)C2=O)ccc1OC(=O)c1ccc(C)cc1 the results were RBX1-CUL1 inh -14.
Screening O=C1S/C(=C\c2cc(Br)cc(Br)c2O)C(=O)N1c1ccc(Cl)cc1 returned RBX1-CUL1 inh 31*.
Screening O=C(Nc1ccc2nc(SC(c3ccccc3)c3ccccc3)sc2c1)c1ccccc1F returned RBX1-CUL1 inh -4.
Screening Cn1cc(CN2CCCC(C(=O)N3CCOCC3)C2)c(-c2ccccc2F)n1 (stereo not given) returned RBX1-CUL1 inh -2.
Screening O=C(/C=C\c1ccco1)Nc1cccc(C(=O)Nc2cccc(O)c2)c1 returned RBX1-CUL1 inh -4.
For CC(C)CCCC(C)C1CCC2[C@@H](C(=O)O)C([C@@]3(C)CCC=CC3=O)CC[C@]12C (stereo not given in full) the results were RBX1-CUL1 inh 97*.
`Cc1ccc(NC(=O)/C=C/c2ccco2)cc1F` gave RBX1-CUL1 inh -6.
`Cn1nnnc1Sc1ccc([N+](=O)[O-])c(Sc2nnnn2C)n1` gave RBX1-CUL1 inh 32*.
`CC(Oc1ccc(C(C)C)cc1)C(=O)N1CCN(c2ccccn2)CC1` (stereo not given) gave RBX1-CUL1 inh -3.
Cc1oc2cc(OC(C)C)ccc2c(=O)c1Oc1ccccc1F was read as RBX1-CUL1 inh 0.
`CN(C(=O)c1csc2nc(-c3ccc(Cl)cc3)cn12)C1CCOC1` (stereo not given) gave RBX1-CUL1 inh 1.
CCOc1c(I)cc(I)cc1/C=C1/C(=O)N(c2ccc(Cl)c(Cl)c2)N=C1C was read as RBX1-CUL1 inh -2.
`O=C(O)c1cccc(-c2ccc(CNC3CCCC3)o2)c1` gave RBX1-CUL1 inh -6.
`O=C(Cn1c(O)c(C=C2C=Nc3ccccc32)sc1=O)N1CCOCC1` gave RBX1-CUL1 inh 3.
For NS(=O)(=O)c1ccc(CNC(=O)/C=C/c2c(Cl)cccc2Cl)cc1 the results were RBX1-CUL1 inh 16.
`Cc1ccc(NC(=O)CN2C(=O)S/C(=C\c3ccc(-c4cc(C(=O)O)ccc4Cl)o3)C2=O)cc1C` gave RBX1-CUL1 inh 8.
`CCc1nnc(NC(=O)CCSCCC(=O)Nc2nnc(CC)s2)s1` gave RBX1-CUL1 inh 37*.
C=CCN1C(=O)/C(=C/c2ccc(Cl)cc2Cl)NC1=S was read as RBX1-CUL1 inh 2.
For Cc1cc(Cl)c2c(N)c(C)cc(C)c2n1 the results were RBX1-CUL1 inh 91*.
CCCc1cc(CN(C)C(=O)CC2(c3ccccc3OC)CC(=O)N(CCCOC)C2=O)[nH]n1 (stereo not given) was read as RBX1-CUL1 inh 0.
Screening Nc1cc(C(F)(F)F)ccc1Sc1ccccc1C(=O)O returned RBX1-CUL1 inh 7.
O=C1C=C2c3ccccc3-c3ccccc3N2C(=O)C1c1ccccc1 (stereo not given) was read as RBX1-CUL1 inh 5.
COC12C=CC(CC1)C1C(=O)c3c(OC(=O)OCc4ccccc4)ccc(O)c3C(=O)C12 (stereo not given) was read as RBX1-CUL1 inh 27*.
`O=C1N(Cc2cccc(F)c2F)CCCC1(O)CNCC1CCCCC1` (stereo not given) gave RBX1-CUL1 inh 11.
Screening CSCCNC1CCN(c2ccc(NC(=O)CCCCc3ccccc3)cc2)CC1 returned RBX1-CUL1 inh -4.
`CCOC(=O)c1c(NC(=O)CCCC(=O)O)sc(C)c1-c1ccc(F)cc1` gave RBX1-CUL1 inh 3.
`C=CCN1C(=O)/C(=C\c2c(OCC)ccc3ccccc23)SC1=S` gave RBX1-CUL1 inh 4.
`COC(=O)CCC(=O)N1CCCC(C(=O)c2ccc3ccccc3c2)C1` (stereo not given) gave RBX1-CUL1 inh 0.
For CC(=O)Oc1ccc(OC(C)=O)c2c1C1CCCCC1=C1CCCCC12 (stereo not given) the results were RBX1-CUL1 inh 2.
`OC1c2ccccc2CSc2sccc21` (stereo not given) gave RBX1-CUL1 inh 49*.
`CC(C)(C)c1cc(Br)ccc1OCC(=O)Nc1ccccc1` gave RBX1-CUL1 inh 0.
